Our source for the max response, outcome and Potency values is PubChem BioAssay (NCATS).

Unmarked numbers belong to inactive results. Inconclusive results are not listed. Active and inactive are the calls of the source. Calls come from the whole dose curve; as a rule, active = well fitted curve in the direction sought with a large enough effect; inconclusive = small, poorly fitted or top-dose-only effect, or another doubt; inactive = no such curve, though single readings can be large; an effect the other way counts as inactive or inconclusive.

Assay [1] can be described thus: qHTS Assay for Identifying Gametocytocidal Compounds (AID 743244).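 For max response: % is set by controls: 0 for no effect and ±100 for the full control effect; actives lower the fluorescent signal which means gametocytes are killed.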 Note: potency is the fitted concentration of half-maximal effect. The conditions noted are these: P. falciparum 3D7 stage III-V gametocytes, alamarBlue, 72 h; max response: active compounds read low. The method in brief:
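Compounds are pinned into medium, gametocytes (stage III–V, 3D7, 20,000 cells/well) added, and plates held 72 h at 37 °C in 5% CO2. AlamarBlue follows for 24 h before fluorescence reading.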

Assay [2] addresses Arylsulfatase A (Homo sapiens) (UniProt P15289). Description: qHTS screen for enhancers of Arylsulfatase A (ASA1): LOPAC Validation Assay (AID 720538). To be noted: ASA enzyme activity, LOPAC qHTS enhancer assay; series mostly up to 57.5 µM. The gist of the method:
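SV40-transformed fibroblasts from an MLD patient (ASA-I179S) were treated with compound for 48 h at 37 C. They were then lysed with 0.5 mM pNCS substrate (final) for 14 h at room temperature and stopped with NaOH; signal read by fluorescence (Ex 525/Em 598 nm), with increase denoting enhanced activity.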
(In qHTS, concentration-response curves come from the screen itself.)

Assay [3] is described as follows: qHTS for compounds that reverse cellular toxicity of Amyloid beta (A-beta) peptide in yeast: LOPAC Validation Assay (AID 720559).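 Note: plate controls were DMSO for no effect and equimolar ferric chloride plus clioquinol rescue for full effect.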 The conditions noted are these: yeast expressing A-beta; series mostly up to 46.1 µM. The gist of the method:
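Yeast expressing toxic A-beta grown with pinned compounds at 30 C for 48 hr. Growth measured as absorbance at 600 nm; data normalized to DMSO and to an equimolar FeCl3/clioquinol mixture as positive control.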

Assay [4] is described as follows: qHTS for Activators of Parkin Expression: LOPAC Validation Assay (NLuc Reporter) (AID 720572). The conditions noted are these: Parkin promoter NanoLuc reporter cells, luminescence, percent of positive control, DMSO as zero; series mostly up to 46.1 µM. The gist of the method:
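Compound effects on Parkin promoter activity were measured as NanoLuc luminescence after 24 h at 37 C. The neuronal reporter line also carried FLuc, which was read first. LOPAC compounds were tested at 7 concentrations, with normalization to DMSO (0%) and positive control (100%).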

A short description of assay [5]: qHTS for Activators of Parkin Expression: LOPAC Validation Assay (FLuc Reporter) (AID 720573). To be noted: Cell line, PRKN promoter firefly luciferase reporter, vehicle wells = 0, positive control = 100%; series mostly up to 46.1 µM. The method in brief:
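Neuronal cell line stably expressing FLuc/NLuc coincidence reporter under the Parkin promoter, 1,500 cells/well, dosed 24 h after seeding in 7-point series for 24 h at 37 C. FLuc luminescence read; normalized to DMSO and positive control (100%).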

The target of assay [6] is T1, Hexokinase-4 (Homo sapiens) + Glucokinase regulatory protein (Homo sapiens) (UniProt P35557+Q14397). Description: qHTS assay for inhibitors of recombinant human GCK-GKRP interaction: Diaphorase-coupled assay (AID 743205). To be noted: G6PDH/diaphorase resorufin fluorescence; series mostly up to 57.5 µM. The gist of the method:
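Compounds pre-incubated 20 min with substrate, then 10 nM GST-GCK with 10 nM FLAG-GKRP added. GCK activity coupled via G6PDH and diaphorase to resorufin (5 mM glucose, 0.4 mM ATP, 0.15 mM NADP+, pH 7.6), read kinetically over 30 minutes at Ex 525/Em 590 nm.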

Assay [7] deals with T1, Hexokinase-4 (Homo sapiens) + Glucokinase regulatory protein (Homo sapiens). Description: qHTS assay for inhibitors of recombinant human GCK-GKRP interaction: ADP-Glo assay (AID 743206).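 Note: plate controls were DMSO plus enzyme for no effect and no enzyme for full effect.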 To be noted: ADP-Glo luminescence, 60 min, 0% = vehicle-only wells with enzyme present; series mostly up to 76.9 µM. The method in brief: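 Pin-transferred compounds meet a 15 nM GST-GCK/15 nM FLAG-GKRP/2 uM S6P mix (dispense concentrations). ATP is then added to 0.4 mM final with 5 mM glucose, and the reaction runs 60 min at room temperature. ADP is quantified luminescently.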

Assay [8] shares this target. Description: qHTS assay for inhibitors of recombinant human GCK-GKRP interaction: HTRF assay (AID 743207).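 Note: 0% = DMSO with GCK present and -100% = DMSO wells lacking GCK.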 To be noted: recombinant GCK-GKRP HTRF binding, 60 min, with sorbitol-6-phosphate; series mostly up to 57.5 µM. The method in brief: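 HTRF binding of 5 nM GST-GCK and 5 nM FLAG-GKRP with 2 uM S6P in pH 7.1 Hepes buffer (MgCl2, KCl, DTT, Tween 20, BSA). Anti-FLAG XL665 and anti-GST donor added, 60 min at room temperature; 665/615 nm read, normalized to with- and without-GCK controls.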

T1 sequence (P35557 whole entry, looked up): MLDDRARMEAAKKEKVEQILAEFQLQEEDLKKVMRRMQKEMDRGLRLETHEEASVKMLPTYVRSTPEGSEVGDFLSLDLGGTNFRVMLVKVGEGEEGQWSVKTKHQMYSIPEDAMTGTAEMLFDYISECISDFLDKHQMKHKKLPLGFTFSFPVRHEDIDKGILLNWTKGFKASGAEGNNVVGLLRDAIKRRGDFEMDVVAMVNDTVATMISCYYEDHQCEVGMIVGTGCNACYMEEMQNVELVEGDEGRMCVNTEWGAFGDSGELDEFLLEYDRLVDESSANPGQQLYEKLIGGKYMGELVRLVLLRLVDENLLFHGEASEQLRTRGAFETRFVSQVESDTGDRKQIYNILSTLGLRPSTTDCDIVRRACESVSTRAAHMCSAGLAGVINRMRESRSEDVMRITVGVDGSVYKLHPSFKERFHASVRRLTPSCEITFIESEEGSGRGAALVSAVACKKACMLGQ
T1 sequence (Q14397 whole entry, looked up): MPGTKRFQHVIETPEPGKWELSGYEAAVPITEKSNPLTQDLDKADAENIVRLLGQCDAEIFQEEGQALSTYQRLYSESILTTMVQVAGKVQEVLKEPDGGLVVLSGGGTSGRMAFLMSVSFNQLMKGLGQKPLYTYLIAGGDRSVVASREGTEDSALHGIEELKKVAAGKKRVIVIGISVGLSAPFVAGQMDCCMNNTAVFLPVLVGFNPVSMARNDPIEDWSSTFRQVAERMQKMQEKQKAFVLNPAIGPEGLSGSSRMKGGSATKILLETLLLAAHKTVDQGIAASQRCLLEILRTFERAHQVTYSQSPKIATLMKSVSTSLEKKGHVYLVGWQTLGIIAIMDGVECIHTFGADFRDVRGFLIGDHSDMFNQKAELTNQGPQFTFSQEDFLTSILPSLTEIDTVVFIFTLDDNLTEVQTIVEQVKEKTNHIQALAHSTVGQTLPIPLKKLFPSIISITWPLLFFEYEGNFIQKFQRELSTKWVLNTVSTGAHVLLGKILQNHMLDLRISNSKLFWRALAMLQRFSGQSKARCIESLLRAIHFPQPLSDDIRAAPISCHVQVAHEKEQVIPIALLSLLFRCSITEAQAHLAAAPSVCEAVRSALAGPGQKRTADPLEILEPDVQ
Arylsulfatase A (Homo sapiens), sequence (P15289 whole entry, looked up): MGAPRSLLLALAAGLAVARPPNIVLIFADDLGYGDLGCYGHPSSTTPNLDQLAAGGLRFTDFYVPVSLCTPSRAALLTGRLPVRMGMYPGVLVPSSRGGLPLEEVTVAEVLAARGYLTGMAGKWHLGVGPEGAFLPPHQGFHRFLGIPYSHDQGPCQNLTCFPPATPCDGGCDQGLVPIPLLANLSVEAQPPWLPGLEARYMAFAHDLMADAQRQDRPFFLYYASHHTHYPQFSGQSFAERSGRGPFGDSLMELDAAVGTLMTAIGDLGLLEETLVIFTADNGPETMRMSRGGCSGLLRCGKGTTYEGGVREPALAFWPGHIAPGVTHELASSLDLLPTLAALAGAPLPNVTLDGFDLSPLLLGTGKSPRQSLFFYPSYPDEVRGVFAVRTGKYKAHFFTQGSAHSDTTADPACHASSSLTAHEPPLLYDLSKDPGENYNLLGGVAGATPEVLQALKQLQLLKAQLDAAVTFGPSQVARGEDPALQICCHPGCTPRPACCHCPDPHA

Take `CCOc1cc(N)c(Cl)cc1C(=O)NCC1CN(Cc2ccc(F)cc2)CCO1` (stereo not given): in assay [1], the max response is 1.28%.

Turning to `COc1cc2ncnc(Nc3cccc(Cl)c3)c2cc1OC`, the result in assay [2], in assay [3], in assay [4], in assay [5], in assay [6] and in assay [7] was inactive. Further, in assay [8], the outcome was inactive. For the same compound, in assay [1], the max response is 13.8%.

On to `C[C@@H](CN1CC(=O)NC(=O)C1)N1CC(=O)NC(=O)C1`, for which the max response in assay [1] was 9.49%.

In the case of `CC(C)Cn1cnc2c(N)nc3ccccc3c21`, in assay [1], the max response is -6.2%.

Turning to `COCCCOc1cc(C[C@@H](C[C@H](N)[C@@H](O)C[C@H](C(=O)NCC(C)(C)C(N)=O)C(C)C)C(C)C)ccc1OC`, the max response in assay [1] is 13.7%.

With `CC1=C(C(=O)O)N2C(=O)[C@@H](NC(=O)C(N)c3ccccc3)[C@H]2SC1` (stereo not given in full), the outcome in assay [2], in assay [3], in assay [4], in assay [5], in assay [6] and in assay [7] was inactive. The result in assay [8] was inactive. For the same compound, the max response in assay [1] was 7.37%.

Consider `CCc1c2c(nc3ccc(OC(=O)N4CCC(N5CCCCC5)CC4)cc13)-c1cc3c(c(=O)n1C2)COC(=O)[C@]3(O)CC`, for which the max response in assay [1] is 2.43%.

As for `Cn1c(=O)c2c(ncn2CC(O)CO)n(C)c1=O` (stereo not given), in assay [1], the max response is -1.9%.

`Nc1nc(N)nc(-c2cc(Cl)ccc2Cl)n1`: the max response in assay [1] is 11.2%.

`Cc1onc(-c2ccccc2Cl)c1C(=O)N[C@@H]1C(=O)N2[C@@H]1SC(C)(C)[C@@H]2C(=O)O`: the max response in assay [1] is -11.3%.

As to `N[C@@H](C(=O)N[C@@H]1C(=O)N2C(C(=O)O)=C(Cl)CS[C@H]12)c1ccccc1`, the max response in assay [1] is 19.9%.

In the case of `O=C(O)CSCC(=O)NC1CCSC1=O` (stereo not given), in assay [1], the max response is -6.62%.

Consider `CCOCC(O)COc1ccc(NC(=O)CC[S+](C)C)cc1` (stereo not given), for which, in assay [1], the max response is 2.79%.

For `CCCc1nc(C)c2c(=O)[nH]c(-c3cc(S(=O)(=O)N4CCN(CC)CC4)ccc3OCC)nn12`, the max response in assay [1] was 1.11%.

Take `NC(=O)N1c2ccccc2CC(=O)c2ccccc21`: the max response in assay [1] is 34.3%.

For the compound `Cc1oc(=O)oc1CN1CCN(c2cc3c(cc2F)c(=O)c(C(=O)O)c2n3C(C)S2)CC1` (stereo not given), the max response in assay [1] is 2.62%.

For `CC1=CC(=O)c2ccccc2C1=O`, the Potency in assay [1] is 12.6 µM (active).

For `CCn1cc(C(=O)O)c(=O)c2cc(F)c(N3CCN(C)CC3)cc21`, the max response in assay [1] was 4.94%.

Consider `CCCOc1ccc(C(=O)OCCN(CC)CC)cc1N`, for which, in assay [1], the max response was 14.8%.

As for `CNS(=O)(=O)CCc1ccc2[nH]cc(C3CCN(C)CC3)c2c1`, the max response in assay [1] is 4.41%.

With `O=c1cc(O)c(Cl)c[nH]1`, the max response in assay [1] is 10.3%.

On to `CNNCc1ccc(C(=O)NC(C)C)cc1`, for which the max response in assay [1] is -5.75%.

As for `CS(=O)(=O)c1ccc([C@@H](O)[C@@H](CO)NC(=O)C(Cl)Cl)cc1`, in assay [1], the max response is 8.86%.

Take `C#CCN[C@@H]1CCc2ccccc21`: in assay [1], the max response is -0.979%.

In the case of `CN1CCCC(n2nc(Cc3ccc(Cl)cc3)c3ccccc3c2=O)CC1` (stereo not given), the max response in assay [1] is 32.9%.

For `CC(C)(C)C(=O)OCOP(=O)(COCCn1cnc2c(N)ncnc21)OCOC(=O)C(C)(C)C`, the max response in assay [1] is 4.48%.

With `C1CCC(C(CC2CCCCN2)C2CCCCC2)CC1` (stereo not given), the Potency in assay [1] is 10 µM (active).

For the compound `Cn1nnc2c(C(N)=O)ncn2c1=O`, the max response in assay [1] was -7.58%.

With `COc1ccc2c(c1)c(CC(=O)OCC(=O)O)c(C)n2C(=O)c1ccc(Cl)cc1`, in assay [1], the max response is -13.1%.

`COC(c1ccccc1)(c1ccccc1)[C@H](Oc1nc(C)cc(C)n1)C(=O)O`: the max response in assay [1] was 8.54%.

For `CC(N)C12CC3CC(CC(C3)C1)C2` (stereo not given), in assay [1], the max response was 26.1%.

With `CN(C)CCc1c[nH]c2ccc(CS(=O)(=O)N3CCCC3)cc12`, the max response in assay [1] is 1.18%.

For the compound `COc1cc(NS(=O)(=O)c2ccc(N)cc2)nc(OC)n1`, in assay [1], the max response was 22.6%.

Regarding `Nc1ccc(S(=O)(=O)Nc2ccccn2)cc1`, in assay [1], the max response is 3.9%.

On to `C[C@@H]1C[C@H]2[C@@H]3CCC4=CC(=O)C=C[C@]4(C)[C@@]3(Cl)[C@@H](O)C[C@]2(C)[C@@]1(OC(=O)c1ccco1)C(=O)CCl`, for which the max response in assay [1] is 3.64%.

For `O=C(O)c1cn(C2CC2)c2cc(N3CCNCC3)c(F)cc2c1=O`, the max response in assay [1] was 4.49%.

As to `CCn1cc(C(=O)O)c(=O)c2cc(F)c(N3CCNCC3)nc21`, the max response in assay [1] is 0.203%.

As to `NCCCC(O)(P(=O)(O)O)P(=O)(O)O`, the max response in assay [1] was 14.9%.

In the case of `CN(Cc1cc(Br)cc(Br)c1N)C1CCCCC1`, the max response in assay [1] is -1.96%.

In the case of `NS(=O)(=O)c1cc2c(cc1Cl)NC(C(Cl)Cl)NS2(=O)=O` (stereo not given), in assay [1], the max response is 6.12%.

Regarding `C[C@@H]1CN(c2c(F)c(N)c3c(=O)c(C(=O)O)cn(C4CC4)c3c2F)C[C@H](C)N1`, in assay [1], the max response is 13.9%.
